The list is not random: actives were taken first. Their share in the collection is about 12%.
SARS PLP yeast = inhibitors of SARS-CoV papain-like protease in yeast; S. cerevisiae expressing SARS-CoV PLpro, growth rescue; Potency, µM (top dose mostly 32.9 µM), inactives show at the top dose activity, positive = growth rescue, actives largely listed as activators; 330,000 compounds, 0.19% hits; calls by dose curve; also: 0% is about no effect; nearly all actives have a fitted effect of over 55% in size
Pf growth 96h = P. falciparum growth inhibition at 96 hour, primary screen for plastid delayed-death inhibitors | P. falciparum luciferase reporter growth, 96 h | Potency, µM (titrated, usually from 28.7 µM), for inactives: at the top dose activity change, negative = inhibition, actives largely listed as inhibitors | 320,000 compounds, 6.9% hits; also: % is scaled to controls: 0 for no effect and ±100 for the full control effect
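Luminescence readout: decreased luciferase signal marks inhibited growth of reporter-expressing P. falciparum in infected red cells (2% hematocrit, 0.05% parasitemia final), exposed to compound two generations (96 h, 37 C, 5% CO2).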
Pf growth 48h = inhibits P. falciparum growth in the first generation, 48 h; AID 504832; Potency, µM (highest dose often 28.7 µM), for inactives: at the highest dose activity change, negative = inhibition, actives largely listed as inhibitors; 310,000 compounds, 5.9% hits; P. falciparum luciferase growth in erythrocytes, 48 h; also: % is scaled to controls: 0 for no effect and ±100 for the full control effect
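Here the parasites carry a stable luciferase gene and grow inside erythrocytes in Albumax-based RPMI medium with compound for one erythrocytic cycle. Activity is scored as loss of luminescent signal.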
Sm TGR block = inhibitors of Schistosoma mansoni thioredoxin glutathione reductase. AID 485364. purified TGR, DTNB reduction, TNB absorbance 405 nm. 360,000 compounds, 3% hits. Q962Y6. Potency, µM (titrated, usually from 114 µM), inactives show at the top dose activity change, negative = inhibition, actives largely listed as inhibitors; also: % is scaled to controls: 0 for no effect and ±100 for the full control effect; nearly all actives have a fitted effect of over 60% in size
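Kinetic colorimetric format: TGR-catalysed, NADPH-driven DTNB reduction monitored via TNB absorbance. Enzyme dispensed at 20 nM; compound exposure 15 min at room temperature before reaction start.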
* hit, by the source's call; i = inactive; ? = inconclusive; nt = no result shown. Unless noted, calls follow the shape of the dose curve; as a rule, active = well fitted curve in the direction sought with a large enough effect; inconclusive = small, poorly fitted or top-dose-only effect, or another doubt; inactive = no such curve, though single readings can be large; an effect the other way counts as inactive or inconclusive. Potency is read from the fitted curve at half-maximal effect.

SMILES	SARS PLP yeast	Pf growth 96h	Pf growth 48h	Sm TGR block
CCN(CC)S(=O)(=O)c1ccc(C)c(N=C=S)c1	-1%	-1%	6%	40µM*
COc1ccc(-c2nc3c(c(=O)c4ccccc4n3C)c(=O)n2Cc2ccccc2)cc1	-17%	2.9µM*	-20%	5%
C=CCN=C1SC(C)C(=O)N1S(=O)(=O)c1ccccc1 (centres undefined)	4%	7.4µM*	6%	-16%
Cc1cc(O)c(C(c2ccc(Cl)cc2)N2CCN(c3ccccc3)CC2)c(=O)n1Cc1ccco1 (centres undefined)	nt	nt	nt	5µM*
CC1(C)Cc2c(cnn2-c2ccccc2)C(NC(=O)CCN2CCCC2=O)C1 (centres undefined)	4%	15µM*	10%	-8%
Cc1ccc(SCc2nc(-c3ccc(C(=O)NCC(C)c4ccccc4)cc3)oc2C)cc1 (centres undefined)	nt	nt	nt	-11%
CCOc1ccccc1NC(=O)COc1coc(CN2CCc3ccccc3C2)cc1=O	-1%	13µM*	-15%	-1%
O=C(CCC1CCN(Cc2ccc(C#CCCO)cc2)CC1)NC1CC1	-1%	29%	12%	-15%
O=C(COC(=O)C1CCN(c2ccc(C(F)(F)F)cn2)CC1)Nc1ncc(Cl)cc1Cl	0%	8%	14%	-3%
O=C(O)c1ccc(Nc2ccc([N+](=O)[O-])c3nonc23)cc1	0%	?	-17%	?
CC(=O)Nc1nonc1-c1nnc(SCC(=O)Nc2cc(C)cc(C)c2)n1C	nt	nt	nt	-1%
CCOC(=O)C1=C(COC(=O)COc2ccc(C#N)cc2)NC(=O)NC1C (centres undefined)	5%	0%	11%	-8%
O=C1OCCC1Sc1nnc(-c2ccccc2)o1 (centres undefined)	-4%	318%	46%	-2%
CCOc1ccc(N2C(=O)CC(SC(=NC)Nc3ccc(F)cc3)C2=O)cc1 (centres undefined)	22%	9.3µM*	?	0%
COc1ccc(-c2ccc(C(C)=O)cc2)cc1[C@H]1[C@@H]2C=CCC[C@@]2(C)C(=O)N1Cc1ccccc1	-2%	?	?	-18%
O=C(/C=C/Sc1ccc(C(F)(F)F)cn1)c1ccccc1	-1%	-13%	?	89µM*
O=C(NCCCNc1ccnc2cc(Cl)ccc12)c1ccccc1F	0%	0.41µM*	0.47µM*	12%
CCOc1ccc(C(=O)NNC(=O)CCNC(=O)c2ccco2)cc1OC	4%	28%	7%	-7%
COc1cccc(S(=O)(=O)NCc2ccc3c(c2)OCO3)c1	0%	-20%	nt	3%
CCOC(=O)c1cc(CC)sc1NC(=O)CSc1nc2ccccc2c(=O)n1Cc1ccco1	-17%	45%	22%	5%
COc1ccc(Br)cc1C(=O)Nc1cccc2ncccc12	-1%	-7%	1%	-5%
COc1ccc(CC(=O)NCc2ccc3c(c2)CCN3C(=O)c2cccc(C)c2)cc1	nt	nt	nt	-6%
Cc1onc(-c2ccccc2)c1C(=O)OCC(=O)N1CCN(c2ccccc2)CC1	0%	1%	-12%	-9%
C/C=C\C=C/C(=O)Nc1cccc(C2=NOC3(C2)C[C@H](C(N)=O)N(C(=O)Cc2ccc([N+](=O)[O-])cc2)C3)c1 (some centres undefined)	1%	?	?	1.1µM*
CCOc1ccc(Br)cc1C1=NN(C(C)=O)C(c2ccc([N+](=O)[O-])s2)O1 (centres undefined)	-12%	?	9.3µM*	?
SMILES	SARS PLP yeast	Pf growth 96h	Pf growth 48h	Sm TGR block
COc1ccccc1N1CCN(C(=O)C2CCN(C(=O)c3ccc(C(C)(C)C)cc3)CC2)CC1	-1%	0%	4.7µM*	2%
CCN1CCN(c2ccc(S(=O)(=O)N3CCOCC3)cc2NC(=O)/C=C/c2ccc(OC)cc2OC)CC1	7%	?	10µM*	-1%
Cc1ccc(S(=O)(=O)NCC(=O)OCC(=O)c2ccc(Br)s2)cc1	-3%	nt	-16%	?
Cc1ccc(CC(=S)N2CCOCC2)cc1	-3%	13µM*	13%	1%
CCc1ccc(-c2nn(-c3cc(Cl)ccc3[N+](=O)[O-])c(=O)c3ccccc23)cc1	4%	9.3µM*	?	1%
Cc1ccc(C(=O)Nc2ccc(N3CCN(C(=O)c4cccs4)CC3)cc2)c(Cl)c1	-1%	48%	9.3µM*	24%
COc1cccc(C2C(C(=O)Nc3ccc(Cl)cc3)=C(C)Nc3c(C(=O)Nc4ccccc4)cnn32)c1OC (centres undefined)	nt	nt	nt	0%
Cc1ccc(NC2=NCC(=O)N2C2CCCC2)c(C)c1	23%	i	2%	22µM*
